SMILES strings stand for the structures. About 2,900 (47%) of roughly 6,200 compounds were called active. The set was probably picked from earlier hits. Some of the results follow. Unmarked numbers belong to inactive results. Cut-off read from the data, not from the text of the source: active = inhibition above about 50%; inactive = the rest.

The nature of the test: Mycobacterium tuberculosis growth inhibition, primary screen (AID 1259343). Particulars: inhibition: at 10 µM, stronger effect = higher value; outcome: 10 uM.
On to `Cc1ccc(OCC(=O)NC2CCCC(C)C2C)cc1` (stereo not given), for which the inhibition is 60% (active).
For `CC(C)CNC(=O)C(=O)NCCCc1ccc(N(C)C)cc1` the value was 33%.
The same measure for `CCc1c(C)nc(-n2nc(C)cc2NC(=O)c2cccc(C)c2)[nH]c1=O`: 101% (active).
The same measure for `COCC1(NC(=O)Nc2nc(-c3ccccc3)ns2)CCCC1`: 5.18%.
Turning to `Cc1nc(C)c(CN2CCC(C(=O)Nc3ccc(-n4cccn4)cc3)CC2)nc1C`, the inhibition is 83.6% (active).
Take `CCCCc1ccc(NC(=O)CSc2n[nH]c(=O)c3cc(-c4ccco4)nn23)cc1`: the inhibition is 98.1% (active).
On to `c1ccc(-c2nnc(SCc3nnc(-c4ccco4)o3)o2)cc1`, for which the inhibition was 69.9% (active).
For `O=C1CCC(=O)N1c1ccc(-c2nc3sc4c(c3c(=O)o2)CCC4)cc1` the value was -4.37%.
The same measure for `CCOc1ccc(OCCCOc2ccc(C)cc2)cc1`: -3.92%.
As for `Cn1ccnc1Sc1nc(-c2ccccn2)nc2scc(-c3ccccc3)c12`, the inhibition is 77.2% (active).
Turning to `Cc1cccc2cc(CNC(C)Cc3ccco3)c(Cl)nc12` (stereo not given), the inhibition was 24.3%.
For the molecule `Nc1nccnc1C(=O)Nc1ccc(SC2CCCC2)cc1`, the inhibition was 80% (active).
As to `CN(Cc1ccccc1)C(=O)NCCc1ccc2c(c1)CCO2`, the inhibition was 66.7% (active).
The same measure for `Cc1ccc(/C=C2\CNC/C(=C\c3ccc(C)cc3)C2=O)cc1`: 27.8%.
For `CN(C(=O)CSc1nc2sc3c(c2c(=O)[nH]1)CCCC3)C1CCCCC1` the value was 93.2% (active).
The same measure for `Cc1cc(Cl)ccc1OCC(O)CN1CCN(c2ccccc2)CC1` (stereo not given): 51.6% (active); for `OCc1ccc(Oc2ccc(Br)cc2)c(F)c1`: 94.1% (active); for `CCn1cnnc1CN(C)c1ccc(-c2nc(-c3ccccc3F)no2)cn1`: 7.76%.
`Cc1oc(=O)oc1CN1CCN(c2cc3c(cc2F)c(=O)c(C(=O)O)c2n3C(C)S2)CC1` (stereo not given): the inhibition was 96.9% (active).
As for `Oc1ccc(C=NNc2ncnc3scc(-c4ccccc4)c23)c(O)c1`, the inhibition was 12.7%.
The same measure for `CCc1c(C)nc2c(O)cccn2c1=O`: 92.4% (active); for `Cc1cc(=O)[nH]c(Nc2nc(C)c3cc(C)c(C)cc3n2)n1`: -34.5%.
Consider `Cc1cc(Br)c2c(c1)C1(OCCO1)C(=O)N2`, for which the inhibition was -4.59%.
The same measure for `COc1ccc(Br)cc1S(=O)(=O)Oc1ccc2ccccc2c1`: 95.9% (active); for `O=C(NCCn1nc(-c2cccnc2)ccc1=O)Nc1ccc(C(F)(F)F)cc1`: 18.6%.
For the molecule `COc1ccc(N2C(=O)C(c3c(C(C)C)[nH]n(-c4ccc(Cl)cc4)c3=O)=C(N3CCC(C)CC3)C2=O)c(OC)c1`, the inhibition is 39%.
For `CCCCCc1ccc(NC(=O)CCN2CCSC2=O)cc1`, the inhibition was 99% (active).
For `O[N+]1=CC=CCC1=S.On1ccccc1=S.[Zn]` the value was 102% (active); for `CC(C)CNC(=O)c1cn(Cc2ccc(F)cc2)nc1OCc1ccc(F)cc1`, 13.6%; for `COc1ccc(/C=N\n2c(-c3ccc(Cl)cc3)csc2=N)cc1`, 38.1%.
The same measure for `CCNC(=O)CSc1nnc(-c2ccc(C)cc2)o1`: 93.8% (active).
For `O=C(CCl)N1N=C(c2cccs2)CC1c1ccco1` (stereo not given) the value was 101% (active).
Regarding `Nc1cc([N+](=O)[O-])ccc1NS(=O)(=O)c1ccc(Cl)cc1`, the inhibition is -52.1%.
For `CN=c1scc(-c2ccc(F)cc2)n1N=C(C)c1ccncc1`, the inhibition is 18.1%.
As for `Cc1ccc(CN2CCN(N=CC(Br)=Cc3ccccc3)CC2)c(C)c1`, the inhibition is 98.3% (active).
Turning to `Cc1c(Cc2ccccc2)c(=O)oc2cc(OCC(N)=O)ccc12`, the inhibition is 62.1% (active).
The same measure for `NC(Cc1ccccc1)c1csc(Nc2nncc3ccccc23)n1` (stereo not given): 89.8% (active).
For `NC(=O)c1ccnc(N2CCN(Cc3ccc(Cl)c(Cl)c3)CC2)c1`, the inhibition was 89.4% (active).
In the case of `C=C(NC(=O)C(=C)NC(=O)c1csc(C2=NC3c4csc(n4)C4NC(=O)c5csc(n5)C(C(C)(O)C(C)O)NC(=O)C5CSC(=N5)C(=CC)NC(=O)C(C(C)O)NC(=O)c5csc(n5)C3(CC2)NC(=O)C(C)NC(=O)C(=C)NC(=O)C(C)NC(=O)C(C(C)CC)NC2C=Cc3c(C(C)O)cc(nc3C2O)C(=O)OC4C)n1)C(N)=O` (stereo not given), the inhibition is 95.4% (active).
Consider `O=C(O)c1cccc(=O)n1CCOc1ccccc1Cl`, for which the inhibition is 53.1% (active).
For `N#CCSc1nnnn1-c1ccc(O)cc1`, the inhibition was -12.8%.
For `CCc1ccc(CNC(=O)c2cc(F)ccc2Br)s1` the value was 59.5% (active); for `COc1cccc(C(=O)Nc2cc(-c3cccs3)nn2-c2nc(C)c(C)c(=O)[nH]2)c1OC`, -24.6%; for `CC(C)c1nc2c(c(=O)c3ccccc3n2C)c(=O)n1-c1ccccc1`, -10.5%.
On to `COc1ccc(OCCNc2ccccc2-c2nn[nH]n2)cc1`, for which the inhibition was 22.1%.
As to `Cc1cccc(N2CCN(CCNc3cncc(Cl)n3)CC2)c1`, the inhibition is 86.1% (active).
Take `Nc1ccn2ncc([P+](c3ccccc3)(c3ccccc3)c3ccccc3)c2n1`: the inhibition was 24%.
As for `Cc1ccc(S(=O)(=O)NCC2CCN(c3ccccc3)C2)c(C)c1` (stereo not given), the inhibition was 52.8% (active).
For `S=C(NCc1ccco1)N1CCC2CCCCC2C1` (stereo not given), the inhibition was 86.6% (active).
For `CC(c1nc(-c2cccs2)no1)N1CCC(c2ccccc2)CC1` (stereo not given) the value was -41.5%.
The same measure for `c1nc(N2CCCCC2)c2c3c(sc2n1)CCCC3`: 30%; for `O=C(Nc1ncnc2c1CCC2)c1nc2ccccc2s1`: 93.3% (active).
The same measure for `Nc1ncc(Cc2ccc(Br)cc2)s1`: 46.1%; for `CC(C)C1CC(=NNC(N)=S)C=C2CCCCC21` (stereo not given): 102% (active).
For the molecule `COc1cc(S(=O)(=O)N2CCN(c3ccccc3C)CC2)ccc1Cl`, the inhibition is 12.3%.
The same measure for `Cc1ccc(-c2nnc(SCC(=O)N3CCC(C)CC3)o2)cc1`: -35.9%.
Regarding `CCn1c(=S)[nH]c2scc(-c3cccs3)c2c1=O`, the inhibition was 98.8% (active).
The same measure for `Cc1cc(OCC2CN(C(=O)COc3ccccc3C)CCO2)ccc1Cl` (stereo not given): 50.9% (active); for `O=C(NCC1COc2ccccc2O1)c1ccc2c(c1)CCC2` (stereo not given): 66.8% (active); for `COc1ccccc1N(C)CC(=O)NC12CC3CC(CC(C3)C1)C2`: 9.54%.
In the case of `N#Cc1cc(F)c(NCc2ccc(F)cc2)c(F)c1`, the inhibition is 69.3% (active).
The same measure for `O=C(Cc1csc(NC(=O)NC2CCCCC2)n1)Nc1ccc(Oc2ccccc2)cc1`: -2.63%; for `Clc1ccc(-c2nnc(CSc3nncs3)o2)cc1`: 97.2% (active).
For `CC(C)[C@H](CNC(=O)[C@@H](NC(=O)c1cccc(-c2ccccc2)n1)[C@@H](C)O)B(O)O` the value was 23.9%.
Turning to `CCOc1ccc(N2CC(C#N)=C3c4cc(OC)c(OC)cc4CCN3C2)cc1`, the inhibition is 94.9% (active).
Consider `CC(C)(C)c1noc(COc2ccc(O)cc2)n1`, for which the inhibition is 39.8%.
The same measure for `O=C(Nc1ncc(Cl)s1)c1ccc(Cl)cn1`: 81.3% (active); for `CCCc1cc(=O)[nH]c(-n2nc(C)cc2NC(=O)c2ccc(OC)cc2)n1`: -40.9%; for `COC(=O)C(C)OC(=O)c1c[nH]c2cc(Br)c(Br)cc12` (stereo not given): 24.9%.
`O=C(O)C1CCN(c2ncnc3cc(-c4ccc(F)cc4)sc23)CC1`: the inhibition is 14.5%.
For `Cc1ccc(O)c(S(=O)(=O)N2CCCc3cc(F)c(F)cc32)c1` the value was 3.27%; for `c1ccc(NC2CCCN(Cc3ccc4nsnc4c3)C2)cc1` (stereo not given), 65.6% (active); for `O=C(Nc1nnc(-c2ccc(Cl)cc2)o1)c1ccncc1`, 21.6%.
With `FC(F)Oc1ccc(C2=NNC(=NC3CC3)SC2)cc1`, the inhibition is 18.9%.
The same measure for `CCCc1nc(C(=O)Nc2ccc(NC(=O)CC)c(Cl)c2)cs1`: 54% (active); for `c1ccc(Cc2nc(CCOc3ccccc3)n[nH]2)cc1`: 36.5%.
Consider `CCOC(=O)C1=C(C)N=c2s/c(=C/c3cccc([N+](=O)[O-])c3)c(=O)n2C1c1ccccc1F` (stereo not given), for which the inhibition is -21.3%.
Turning to `CC1CCc2[nH]c3c(C(=O)NCC4CN(C)CCO4)cccc3c2C1` (stereo not given), the inhibition is 39.4%.
On to `CC(C)(CNC(=O)C1Cc2cc(F)ccc2O1)C1CCCCO1` (stereo not given), for which the inhibition is 14.4%.
For `CCNC(=O)c1ccc([N+](=O)[O-])o1` the value was 15.7%.
For `CCOc1ccc(OCCCCOc2ccc(F)cc2)cc1` the value was 8.32%.
Take `CCCCCCCCc1nnc(N)s1`: the inhibition is 89.3% (active).
`Oc1cccc(-c2cc(C3CCN(Cc4ccc5nonc5c4)C3)ccn2)c1` (stereo not given): the inhibition was 14.6%.
Consider `CN=c1scc(-c2ccccc2)n1N=Cc1ccccc1Br`, for which the inhibition was 6.14%.
The same measure for `COc1cc(C=Cc2ccc3ccccc3n2)cc(Cl)c1OC`: 26.8%; for `O=C(CCc1ccccc1)N1CCN(c2ccc(O)cc2)CC1`: 78.6% (active); for `C=CCn1c(SCc2c(C)noc2C)nc2sc(C)c(C)c2c1=O`: 30.8%.
The same measure for `Cc1cc(=O)[nH]c(-n2nc(C3CC3)cc2NC(=O)COc2ccc(Cl)cc2)n1`: 100% (active).
Consider `C=CCN=c1scc(-c2ccc(C)cc2)n1N=C(C)c1cccnc1`, for which the inhibition is 84.7% (active).
The same measure for `FC(F)(F)c1ccc(Oc2ccc3c(C4CC4)noc3n2)cn1`: 92.3% (active); for `COCCNC(=S)NN=Cc1cccs1`: 38.1%; for `CC(C)c1ccc(NC=C2C(=O)OC(C)(C)OC2=O)cc1`: 85.2% (active).
In the case of `O=C(COc1ccccc1F)Nc1ccc2c(c1)OC(F)(F)O2`, the inhibition is 21.4%.
For `N#Cc1c(SCc2ccccc2)n[nH]c1-c1cccs1` the value was 37.8%.
The same measure for `CCc1cc(=O)[nH]c(-n2nc(C)cc2NC(=O)Cc2cccs2)n1`: 101% (active).
Consider `CCOc1ccc(OCCCOc2cccc(C)c2C)cc1`, for which the inhibition is 73.5% (active).
Turning to `COc1cc(C2=NC(=CC3=Cc4ccccc4OC3)C(=O)O2)cc(OC)c1OC`, the inhibition result is “inactive”.
The same measure for `Cc1oc(-c2ccc(F)cc2F)nc1CN(C)Cc1ccccc1C(F)(F)F`: 30.1%; for `CCCCSc1nnc2c(n1)OC(C)(CC)Nc1ccccc1-2` (stereo not given): -11.3%.
The same measure for `CC1(C)C2CC=C(C=NNC(=O)NC3CCCCC3)C1C2` (stereo not given): -4.24%; for `O=C(NCCc1ccc(C(F)(F)F)cc1)NCCc1cccs1`: 31.3%.
Turning to `Cc1ccc(NC(=O)N2CCN(CCCOC(c3ccc(Cl)cc3)c3ccc(Cl)cc3)CC2)cc1`, the inhibition was -2.85%.
For `CC(NC(=O)c1cc(Cl)ccn1)c1cccc(OC(F)F)c1` (stereo not given) the value was 70.3% (active).
For `FC(F)(F)c1ccc(Cn2ccnc2CNC2CCCCC2)cc1` the value was 21.3%.
Consider `CC(NC(=O)c1ccc2ncsc2c1)C1CC2CCC1C2` (stereo not given), for which the inhibition is 5.4%.

Source of the values: PubChem BioAssay AID1259343 (VanderVen Lab, College of Veterinary Medicine, Cornell …, 2017).
